Rows were chosen to be rich in hits. Some 9% of all compounds tested hit in one or more screens of this group.
ALDH1A1 block = blocks purified human ALDH1A1 activity | P00352 | Purified ALDH1A1, NADH fluorescence, propionaldehyde substrate | Potency, µM (highest dose often 75.3 µM), for inactives: top-dose activity, negative = inhibition, actives largely listed as inhibitors | 7.3% of 220,000 active; active means well fitted inhibition curve with a large enough effect, not every such curve was filed as active; inconclusive means small, poorly fitted or top-dose-only effect, or another doubt; inactive means no such curve, though single readings can be large or run the other way;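 further: plate controls were no enzyme wells and a reference inhibitor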
Target sequence (P00352 whole entry, looked up): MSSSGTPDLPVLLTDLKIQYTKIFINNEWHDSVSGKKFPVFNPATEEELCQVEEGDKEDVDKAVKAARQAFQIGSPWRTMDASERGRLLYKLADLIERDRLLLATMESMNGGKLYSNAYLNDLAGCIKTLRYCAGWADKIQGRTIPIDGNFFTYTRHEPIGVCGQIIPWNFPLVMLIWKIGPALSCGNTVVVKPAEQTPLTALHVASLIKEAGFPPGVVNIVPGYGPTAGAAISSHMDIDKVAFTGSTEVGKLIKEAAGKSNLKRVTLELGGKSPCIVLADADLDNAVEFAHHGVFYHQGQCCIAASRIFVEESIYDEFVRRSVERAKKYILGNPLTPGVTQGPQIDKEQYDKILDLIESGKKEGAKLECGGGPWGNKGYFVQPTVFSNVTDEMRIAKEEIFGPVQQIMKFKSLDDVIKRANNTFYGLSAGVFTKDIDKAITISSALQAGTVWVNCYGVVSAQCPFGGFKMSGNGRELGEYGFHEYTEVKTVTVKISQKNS
HTT ATP protect = cytoprotection in Huntington HTT-Q103 PC12 cell model; PC12 HTT-Q103 induced, cytoprotection, ATP luminescence, 40 h; Potency, µM (doses to about 56.4 µM), without a hit: cytoprotection (ATP increase), hits mostly activators; 0.14% of 230,000 active; AID 1471; further: % of control where 0% means no effect; nearly all actives have a fitted effect of over 45% in size
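Readout: ATPlite luminescence (ATP level). Model: stable PC12, inducible Htt exon1 Q103-GFP. Inducer: tebufenozide, 100 nM final. Compounds: dose series. No G418 in medium.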
HPGD block = inhibitors of human 15-hydroxyprostaglandin dehydrogenase (HPGD) | 4.3% of 150,000 active | purified HPGD, NADH fluorescence kinetic, PGE2 substrate | P15428 | Potency, µM, for inactives: top-dose activity change, negative = inhibition, actives largely listed as inhibitors; active means well fitted inhibition curve with a large enough effect, not every such curve was filed as active; inconclusive means small, poorly fitted or top-dose-only effect, or another doubt; inactive means no such curve, though single readings can be large or run the other way; further: on the % scale 0 is the no-effect control and ±100 the full control effect
Target sequence (P15428 whole entry, looked up): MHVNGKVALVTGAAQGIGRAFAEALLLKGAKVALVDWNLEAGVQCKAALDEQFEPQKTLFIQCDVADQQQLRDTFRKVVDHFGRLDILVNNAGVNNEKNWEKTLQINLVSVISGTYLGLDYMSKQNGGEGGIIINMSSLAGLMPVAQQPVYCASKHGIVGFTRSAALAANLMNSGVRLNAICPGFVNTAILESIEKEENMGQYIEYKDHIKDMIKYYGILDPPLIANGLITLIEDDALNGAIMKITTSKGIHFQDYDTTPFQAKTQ
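NADH formation kinetics: reaction with 30 uM PGE2 and 1 mM NAD+ (final), 20 nM enzyme, Tris-HCl pH 8 with Tween 20, after 15 min compound preincubation at room temperature. Fluorescence change, last versus first of five reads.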
HTT aggregate = mutant huntingtin aggregation inhibition | PC12 HttQ103-GFP aggregates, Acumen cytometry, 40 h | Potency, µM (doses to about 46.1 µM), for inactives: at the top dose activity change, negative = inhibition, usual class: inhibitors | 1.1% of 220,000 active | AID 1688; further: on the % scale 0 is the no-effect control and ±100 the full control effect; nearly all actives have a fitted effect of over 60% in size
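Ecdysone-promoter PC12 model expressing HTT exon 1 Q103 fused to GFP, induced by tebufenozide at 100 nM final. Compounds titrated; aggregates sized 1–25 µm scored on a 488 nm laser cytometer.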
Lamin A splicing = LMNA splicing modulation; AID 1487; 0.01% of 200,000 active; HeLa LMNA splicing GFP/RFP minigene ratio, 48 h; Potency, µM (titrated, usually from 46.1 µM), inactives show top-dose ratio change, negative = inhibition, most hits filed as inhibitors; active means well fitted inhibition curve with a large enough effect in the signal ratio, with a control signal flat, not every such curve was filed as active; inconclusive means small, poorly fitted or top-dose-only effect, or effect the other way, or a change in a side signal; the % refers to the signal ratio; further: on the % scale 0 is the no-effect control and ±100 the full control effect
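S3 HeLa stable clones carrying a lamin A-EGFP splicing minigene plus DsRed2 were seeded at 600 cells/well in Opti-MEM with 2% FBS, pin-dosed and incubated 48 h at 37°C. Acumen cytometry (488 nm) gave the GFP/RFP total-intensity ratio.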
Luc counter = counter-screen: inhibitors of Kinase-Glo firefly luciferase; Kinase-Glo luciferase, ATP luminescence, 8 min; Potency, µM (highest dose often 38.3 µM), for inactives: at the top dose activity change, negative = inhibition, hits mostly inhibitors; 0.28% of 200,000 active; AID 1379; further: on the % scale 0 is the no-effect control and ±100 the full control effect; nearly all actives have a fitted effect of over 60% in size
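Compounds were added to a substrate mix at pH 7.2 (50 mM imidazole, 10 uM ATP, within the enzyme's linear range), followed by Kinase-Glo detection reagent; luminescence was measured after 8 minutes at ambient temperature.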
* hit, by the source's call; ? = inconclusive; · = not tested or not shown; ! = not active in a repeat; [ ] = another dose, or the depositor's remark. Unless noted, the call rests on the fitted dose curve; in most records, active means well fitted curve in the direction sought with a large enough effect; inconclusive means small, poorly fitted or top-dose-only effect, or another doubt; inactive means no such curve, though single readings can be large; an effect the other way counts as inactive or inconclusive. Potency means the concentration at half of the fitted maximal effect.

SMILES	ALDH1A1 block	HTT ATP protect	HPGD block	HTT aggregate	Lamin A splicing	Luc counter
Cc1nn(Cc2ccccc2Cl)c(Cl)c1C(=O)OCC(=O)NC(=O)NC1CCCCC1	-7%	6%[10 µM]	-17%	-31%	-10%	13%
O=C1CN=C(c2ccccc2)c2cc([N+](=O)[O-])ccc2N1	1%	-66%	25µM*	-1%	?	1%[39.9 µM]
CNC(=S)N1CC2CC(C1)c1cccc(=O)n1C2 (stereo not drawn)	-1%	-1%	·	-8%	·	1%
CN1CCN(c2ccc(NC(=O)C(C)(C)C)cc2)CC1	8%	-15%	-6%	-5%	-2%	0%
O=c1cc(-c2ccc(O)c(O)c2)oc2cc(O)cc(O)c12	20µM*	?	11µM*!	-32%[9.22 µM]	?	2%
CCCCCCCCCc1ccc(O)cc1	100µM*	-54%	-5%	·	?	-3%
CC1(C)CN=C(Nc2ccc(F)c(Cl)c2)S1	·	13%[10 µM]	·	-7%[9.22 µM]	·	·
CCOP(=S)(OCC)N1CCOCCOCCN(P(=S)(OCC)OCC)CCOCCOCC1	-14%	-32%[10 µM]	·	16%	-3%[46 µM]	1%
CCc1ccccc1N1C(=O)/C(=C/c2ccc(N3CCN(C)CC3)o2)C(=O)NC1=S	?	·	-6%	?	?	-9%
COc1cccc(C(C#N)N2CCCCC2)c1O (stereo not drawn)	8%	2%	2.2µM*	8%	18%	-4%
O=Cc1cn(Cc2ccccc2[N+](=O)[O-])c2ccccc12	1.3µM*	·	-12%	14µM*	?	-2%
CCOC(=O)CN1C(=O)C2(C(C#N)=C(N)Oc3ccccc32)C(C(=O)OC)=C1C (stereo not drawn)	7.9µM*	-10%	-3%	-4%	4%	12%
O=Cc1cn(Cc2ccc(F)cc2)c2ccccc12	0.13µM*	-30%	·	?	17%[46 µM]	-4%
CC(C)=CCCC1(C)C=Cc2c(O)c3c(c(CC=C(C)C)c2O1)OC12C(CC4CC1C(C)(C)OC2(C/C=C(/C)C(=O)O)C4O)C3=O (stereo not drawn)	?	3.2µM*	-20%	·	·	-8%
COc1ccc(C2(C#N)CCN(C)CC2)cc1	-2%	15%[10 µM]	-8%	-19%	-3%	2%
CCOCN(C(=O)CCl)c1c(C)cccc1CC	32µM*!	13%	-5%	·	-5%	-3%
COc1ccc(NC(=O)CCc2nc(C3=CCN(Cc4cccc(C)c4)CC3)no2)c(OC)c1	·	·	·	·	-6%[46 µM]	·
Cc1ccc(C2=NN(CCC(=O)N3CCC4(CC3)OCCO4)C(=O)CC2)cc1	?	-15%	·	28%	?	0%
COc1ccc(CN2C(=O)NC(=O)/C(=C/c3cc(OC)c(OC)c(OC)c3)C2=O)cc1	·	-10%[10 µM]	·	4%[9.22 µM]	·	·
O=[N+]([O-])c1ccc2nc(CCCc3nc4ccc([N+](=O)[O-])cc4[nH]3)[nH]c2c1	14µM*	·	·	·	?	0%
COC1C(O)C(C)O[C@@H](OC2CC[C@@]3(C)C4CC[C@]5(C)C(C6=CC(=O)OC6)CC[C@@]5(O)C4CC[C@@H]3C2)C1O (stereo partly drawn)	4%	·	-1%	·	?	-3%
CC(=O)c1cn(Cc2ccc(C#N)cc2)c2ccccc12	0%	30%[10 µM]	·	2%[9.22 µM]	21%[46 µM]	1%
CCC(=NCc1ccco1)c1c(O)n(C)c(=O)n(C)c1=O	·	4%[10 µM]	·	9%[9.22 µM]	·	·
Cc1ccc(C(=O)NC(=S)NNS(=O)(=O)c2ccc(C)cc2)cc1	-11%	·	16µM*	29%	8%	1%
C=C(C)CN1C(=O)C(O)(CC(=O)c2ccc3c(c2)OCCO3)c2ccccc21 (stereo not drawn)	11µM*	-12%[0.074 µM]	-5%	8%	3%	3%
SMILES	ALDH1A1 block	HTT ATP protect	HPGD block	HTT aggregate	Lamin A splicing	Luc counter
C=CCN1C(=O)NC(=O)C(Cc2ccc(OC)c(OC)c2)C1=O (stereo not drawn)	25µM*	-17%[10 µM]	-6%	?	-11%	-4%
Cc1cc(SCC(=O)N/N=C/c2ccco2)nc2ccccc12	-13%	12%[10 µM]	·	7%[9.22 µM]	?	-1%
O=C(NC1CN2CCC1CC2)c1ccc(-c2ccc([N+](=O)[O-])cc2)o1 (stereo not drawn)	0.45µM*	9%[10 µM]	-29%	6%	-4%	2%
CN(C)C(=O)Oc1ccc(OC(=O)N(C)C)cc1	-4%	3%	-11%	7%	3%	-4%
Cc1cc2c(C(C)C)c(O)c(O)c(C=O)c2c(O)c1-c1c(C)cc2c(C(C)C)c(O)c(O)c(C=O)c2c1O	-8%	12%[1.9 µM]	8.9µM*!	?	?	0%
CN1C2CCC1CC(OC(=O)c1ccc(Cl)cc1)(C(=O)O)C2 (stereo not drawn)	6%	4%[10 µM]	-1%	-1%	-7%	-4%
OCC(CBr)(CBr)CBr	18µM*	-47%	-9%	·	·	·
CCCC1C(C#N)=C(N)Oc2c1c(=O)oc1ccccc21 (stereo not drawn)	3%	11%[10 µM]	-5%	0%	-12%	3%
O=C(Nc1ccc(Oc2ccc(Cl)cc2)c(Cl)c1)c1cc(I)cc(I)c1O	·	-54%	·	13µM*	·	·
COc1cc(CC2(CCc3ccncc3)C(=O)NC(=O)NC2=O)cc(OC)c1OC	-1%	1%[10 µM]	·	7%[9.22 µM]	3%[46 µM]	-1%
CCOc1ccc(-c2c(C)n(-c3ccc(OCC)cc3)c3[n+]2CCCCC3)cc1	·	-56%[10 µM]	·	?	·	·
CCOC(=O)CC1=C(C(=O)OCC)C2(C(=O)N1CC(=O)OC)C(C#N)=C(N)Oc1ccccc12 (stereo not drawn)	1.1µM*	-21%	-9%	13%	9%	-3%
COc1cc(C)c(-c2nc(CN3C[C@@H]4C[C@@H](C3)c3cccc(=O)n3C4)c(C)o2)cc1C	-5%	-3%[10 µM]	·	19%[9.22 µM]	·	·
CCOC(=O)Cc1csc(NC(=O)c2c(O)c3ccccc3n(CCC(C)C)c2=O)n1	2%	14%[10 µM]	·	24%[9.22 µM]	·	2%
CN(C)C(=S)SSC(=S)N(C)C	0.079µM*	-309%	0.71µM*	1µM*!	?	-2%
ClC1=C(Cl)C(Cl)(Cl)C(Cl)=C1Cl	28µM*	-9%	-8%	·	·	·
CCOC(=O)c1c(C)n(Cc2ccco2)c2ccc(O)cc12	4µM*	2%	22µM*	-7%	-1%	1%
O=C1NC(=O)C(=Cc2ccc(SC3CCCCC3)o2)C(=O)N1	25µM*	·	·	24%	·	-4%
O=C1NC(=O)N(CCC2=CCCCC2)C(=O)/C1=C/c1cccs1	·	-7%[10 µM]	·	-2%[9.22 µM]	·	·
O=C(CNC(=O)c1cccs1)OCC(=O)c1ccc([N+](=O)[O-])cc1	0.32µM*	8%[10 µM]	·	-2%[9.22 µM]	·	-3%
CCCCn1c(=O)c(C=Nc2cc([N+](=O)[O-])ccc2OC)c(O)n(CCCCl)c1=O	11µM*	·	-18%	23%	?	0%
O=C1NC(=O)C2(Cc3ccccc3N3CCCC32)C(=O)N1c1cccc(Cl)c1 (stereo not drawn)	?	-2%	-7%	-3%	0%	2%
